In PubChem BioAssay (EPA / NIEHS) one finds outcome and AC50 data, which are given here for 20 compounds.

Test [1] addresses human Retinoid X Receptor beta (RXRb), RXRB (gene 6257) (UniProt P28702). The test can be described thus: ATG_RXRb_TRANS: Attagene TRANS-FACTORIAL HepG2 Assay for human Retinoid X Receptor beta (RXRb) (AID 2283013; active = hit-call score of the fitted dose curve at least 0.9, where 1 is the maximum). The procedure, abridged: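 After a 24 h incubation with test chemical, transfected HepG2 cells carrying NR-Gal4 fusions and GAL4-UAS reporter transcription units yield RNA whose reporter cDNA is FAM-labelled, HpaI-cut and sized by capillary electrophoresis; increases over DMSO are scored.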

For test [2], the target named is human Thyroid Receptor alpha (THRa1), THRA (gene 7067) (UniProt P10827). The test can be described thus: ATG_THRa1_TRANS: Attagene TRANS-FACTORIAL HepG2 Assay for human Thyroid Receptor alpha (THRa1) (AID 2283014; active = hit-call score of the fitted dose curve at least 0.9, where 1 is the maximum). In a few lines:
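Transient HepG2 transfection, NR-Gal4 chimera driving GAL4-UAS reporters; 24 h compound exposure; total RNA, oligo(dT) RT, PCR, fluorescent primer extension, capillary electrophoresis. Upward direction vs DMSO control.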

Read-out in test [3]: E-selectin (Homo sapiens) (UniProt P16581)
Put plainly: BSK_3C_Eselectin: BioMAP Diversity Plus: 3C Assay for Eselectin Biomarker Activity (AID 2283015).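 For outcome: cell surface E-selectin protein quantified by ELISA 24 h after dosing.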 The settings on record: primary human endothelial cells (HUVEC); actives raise or lower the signal. In a few lines: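 HUVEC, 3C stimulation; compound exposure 24 h; E-selectin by ELISA; gain- or loss-of-signal fitted bidirectionally vs DMSO baseline.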

Read-out in test [4]: Interleukin-1 alpha (IL1a), IL1A (gene 3552)
The test can be described thus: BSK_BE3C_IL1a: BioMAP Diversity Plus: BE3C Assay for Interleukin-1 alpha (IL1a) Biomarker Activity (AID 2283016). The settings on record: primary human bronchial epithelial cells; actives raise or lower the signal. The procedure, abridged: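 Measured in human lung primary bronchial epithelial cells: IL-1a by ELISA at 24 h after dosing, with bidirectional fitting against DMSO.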

Read-out in test [5]: Monocyte Chemoattractant Protein-1 (MCP1), CCL2 (gene 6347)
The test can be described thus: BSK_3C_MCP1: BioMAP Diversity Plus: 3C Assay for Monocyte Chemoattractant Protein-1 (MCP1) Biomarker Activity (AID 2283017). The settings on record: primary human endothelial cells (HUVEC); actives raise or lower the signal. The procedure, abridged: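 HUVEC, 3C system; 24 h chemical exposure; MCP-1 by ELISA; bidirectional curve fit vs DMSO baseline.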

Read-out in test [6]: Monocyte Chemoattractant Protein-1 (MCP1), CCL2 (gene 6347)
Put plainly: BSK_4H_MCP1: BioMAP Diversity Plus: 4H Assay for Monocyte Chemoattractant Protein-1 (MCP1) Biomarker Activity (AID 2283018). The settings on record: primary human endothelial cells (HUVEC); actives raise or lower the signal. In a few lines: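 Primary human umbilical vein endothelium is exposed to chemical for 24 h before MCP-1 is assayed by ELISA. Concentration-response fitted bidirectionally relative to DMSO.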

Read-out in test [7]: Human Leukocyte Antigen - DR isotype (HLADR), HLA-DRA (gene 3122)
The test can be described thus: BSK_3C_HLADR: BioMAP Diversity Plus: 3C Assay for Human Leukocyte Antigen - DR isotype (HLADR) Biomarker Activity (AID 2283019).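 For outcome: ELISA of cell-surface HLA-DR on HUVEC 24 h after dosing.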 The note with it: primary human endothelial cells (HUVEC); actives raise or lower the signal. In a few lines: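 HUVEC, 3C stimulation, 24 h post-dose; HLA-DR by ELISA; bidirectional curve fit vs DMSO baseline; gain or loss of signal scored.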

Read-out in test [8]: Interleukin-8 (IL8), CXCL8 (gene 3576)
The test can be described thus: BSK_3C_IL8: BioMAP Diversity Plus: 3C Assay for Interleukin-8 (IL8) Biomarker Activity (AID 2283020). The note with it: primary human endothelial cells (HUVEC); actives raise or lower the signal. In a few lines:
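Using DMSO-treated wells as the baseline, bidirectional curve fitting was applied to ELISA-measured IL-8 from human umbilical vein endothelial cultures sampled 24 h after compound addition.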

Read-out in test [9]: Monokine induced gamma interferon (MIG), CXCL9 (gene 4283)
Put plainly: BSK_3C_MIG: BioMAP Diversity Plus: 3C Assay for Monokine induced gamma interferon (MIG) Biomarker Activity (AID 2283021).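 For AC50: MIG protein level measured by immunoassay in the treated endothelial cultures.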 The settings on record: primary human endothelial cells (HUVEC); actives raise or lower the signal. In a few lines:
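ELISA-measured MIG in dosed HUVEC 3C cultures at 24 h, analysed by bidirectional fitting with DMSO defining baseline activity.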

The target of test [10] is Retinoic acid receptor RXR-alpha (Homo sapiens) (UniProt P19793). Put plainly: ATG_RXRa_TRANS: Attagene TRANS-FACTORIAL HepG2 Assay for human Retinoid X Receptor alpha (RXRa) (AID 2283012; active = hit-call score of the fitted dose curve at least 0.9, where 1 is the maximum). In a few lines: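 Chimeric NR-GAL4 trans-activation in HepG2, 24 h treatment; reporter transcripts quantified by fluorescence on capillary electrophoresis, analysed for upward change from DMSO.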

The structures appear in SMILES notation. Results filed as inconclusive are left out. The source made the active and inactive calls. Rule for the calls, unless noted: active = hit-call score of the fitted dose curve at least 0.9, where 1 is the maximum; inactive = score below 0.9.

Sequence of human Retinoid X Receptor beta (RXRb), RXRB (gene 6257) (P28702 whole entry, looked up, the tested form may be a part): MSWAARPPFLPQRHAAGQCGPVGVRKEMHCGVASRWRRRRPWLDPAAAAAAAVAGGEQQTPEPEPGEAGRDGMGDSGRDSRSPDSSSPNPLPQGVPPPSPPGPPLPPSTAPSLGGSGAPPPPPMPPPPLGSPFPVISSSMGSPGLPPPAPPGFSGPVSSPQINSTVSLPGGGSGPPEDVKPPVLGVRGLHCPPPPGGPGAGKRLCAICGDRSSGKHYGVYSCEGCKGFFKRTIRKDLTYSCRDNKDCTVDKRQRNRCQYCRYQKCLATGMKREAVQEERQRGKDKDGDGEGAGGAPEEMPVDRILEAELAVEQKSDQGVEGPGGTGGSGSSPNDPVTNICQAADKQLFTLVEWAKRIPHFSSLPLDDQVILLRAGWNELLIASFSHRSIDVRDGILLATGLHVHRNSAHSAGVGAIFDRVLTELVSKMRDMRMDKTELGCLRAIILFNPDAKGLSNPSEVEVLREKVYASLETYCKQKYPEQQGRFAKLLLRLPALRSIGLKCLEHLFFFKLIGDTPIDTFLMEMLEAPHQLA
Sequence of Retinoic acid receptor RXR-alpha (Homo sapiens) (P19793 whole entry, looked up, the tested form may be a part): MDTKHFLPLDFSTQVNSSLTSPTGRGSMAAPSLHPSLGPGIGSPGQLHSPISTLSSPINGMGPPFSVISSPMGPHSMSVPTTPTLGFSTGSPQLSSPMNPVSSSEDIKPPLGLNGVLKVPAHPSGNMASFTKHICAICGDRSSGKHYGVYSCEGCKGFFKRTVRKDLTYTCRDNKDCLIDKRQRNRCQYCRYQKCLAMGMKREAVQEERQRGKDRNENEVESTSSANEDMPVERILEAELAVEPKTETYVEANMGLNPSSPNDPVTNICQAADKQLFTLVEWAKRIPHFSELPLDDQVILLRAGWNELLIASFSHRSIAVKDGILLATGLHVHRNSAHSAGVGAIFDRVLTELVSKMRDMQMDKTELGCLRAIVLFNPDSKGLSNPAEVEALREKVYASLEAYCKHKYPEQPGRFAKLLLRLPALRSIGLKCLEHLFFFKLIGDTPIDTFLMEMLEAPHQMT
Sequence of human Thyroid Receptor alpha (THRa1), THRA (gene 7067) (P10827 whole entry, looked up, the tested form may be a part): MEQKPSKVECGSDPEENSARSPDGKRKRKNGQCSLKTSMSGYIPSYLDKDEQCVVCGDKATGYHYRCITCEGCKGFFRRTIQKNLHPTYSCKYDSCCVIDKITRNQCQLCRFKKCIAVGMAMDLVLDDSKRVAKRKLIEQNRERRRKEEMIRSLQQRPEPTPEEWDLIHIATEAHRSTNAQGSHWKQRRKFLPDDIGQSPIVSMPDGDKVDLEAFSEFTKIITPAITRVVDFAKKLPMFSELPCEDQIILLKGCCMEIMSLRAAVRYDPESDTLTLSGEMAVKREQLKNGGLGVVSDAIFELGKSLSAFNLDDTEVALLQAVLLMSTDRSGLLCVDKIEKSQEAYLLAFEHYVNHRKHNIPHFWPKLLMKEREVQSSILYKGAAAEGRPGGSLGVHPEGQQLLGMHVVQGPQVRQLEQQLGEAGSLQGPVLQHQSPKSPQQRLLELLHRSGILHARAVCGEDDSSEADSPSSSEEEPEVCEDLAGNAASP
Sequence of E-selectin (Homo sapiens) (P16581 whole entry, looked up): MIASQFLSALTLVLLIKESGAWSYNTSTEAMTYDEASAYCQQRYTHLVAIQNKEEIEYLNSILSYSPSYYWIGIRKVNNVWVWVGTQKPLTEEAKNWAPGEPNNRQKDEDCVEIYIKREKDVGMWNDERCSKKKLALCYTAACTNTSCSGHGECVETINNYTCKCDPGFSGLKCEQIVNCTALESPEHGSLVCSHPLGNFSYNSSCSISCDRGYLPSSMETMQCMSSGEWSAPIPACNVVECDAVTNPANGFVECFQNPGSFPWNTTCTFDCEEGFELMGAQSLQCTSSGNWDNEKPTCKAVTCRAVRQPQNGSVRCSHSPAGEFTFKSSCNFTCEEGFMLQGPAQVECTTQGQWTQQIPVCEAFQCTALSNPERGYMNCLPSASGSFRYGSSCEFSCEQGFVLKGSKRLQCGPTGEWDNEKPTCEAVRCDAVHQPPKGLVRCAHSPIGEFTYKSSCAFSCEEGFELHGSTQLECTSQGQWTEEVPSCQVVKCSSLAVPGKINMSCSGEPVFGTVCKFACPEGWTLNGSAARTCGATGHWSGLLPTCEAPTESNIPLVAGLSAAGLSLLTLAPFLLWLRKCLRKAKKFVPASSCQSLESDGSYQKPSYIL

`CC(C)(O)c1coc(S(=O)(=O)NC(=O)Nc2c3c(cc4c2CCC4)CCC3)c1`: the compound was classed as inactive in [1], in test [2], in test [3], in test [4], in test [5] and in test [6]. Besides, the outcome in [7], in test [8] and in [9] was inactive.
For the compound `C1N2CN3CN1CN(C2)C3`, the compound was classed as inactive in test [10], in test [1], in [2], in [3], in test [4] and in [5]. For the same compound, the result in test [6], in test [7], in [8] and in test [9] was inactive.
Consider `CCOc1cccc(-n2cc(C(=O)N3CCN(c4cc(C(=O)O)c5ccccc5c4)CC3)nc2-c2ccc(C)cc2)c1`, for which the result in [10], in test [2] and in test [3] was inactive. The AC50 in test [4] was 29.2 µM (active); in test [5], 23 µM (active); in [6], 23.3 µM (active); in [7] it was 15.3 µM (active); in test [8], 11.9 µM (active); in [9], 35.5 µM (active).
For the compound `CC(C)=CCC/C(C)=C\CO`, the compound was called inactive in test [10], in [3], in test [4], in test [5], in [6] and in test [7]. The result in [8] and in test [9] was inactive.
Consider `CCCN(C1CCN(C(=O)C2CCNCC2)CC1)[C@@H]1CCc2ccc(OC)cc2C1`, for which the result in [1], in test [2], in [3], in [4], in test [5] and in test [6] was inactive. Besides, the outcome in [7], in [8] and in test [9] was inactive.
With `O=C(O)c1cccc(Oc2ccccc2)c1`, the compound was classed as inactive in [1], in test [2], in test [3], in [4], in test [5] and in [6]. Also, the outcome in test [7], in [8] and in [9] was inactive.
Turning to `COC(=O)c1ccccc1O`, the result in [10], in test [3], in test [4], in [5], in test [6] and in [7] was inactive. In addition, the outcome in [8] and in test [9] was inactive. In addition, the concentration at half-maximal activity (AC50) in [1] is 2.1 µM (active).
Take `O=C(CCCCCCCCc1cccnc1)N1CCC(C=C(c2ccccc2)c2ccccc2)CC1`: the compound was called inactive in test [10] and in test [1]. Besides, the AC50 was 19.4 µM (active) in test [3]; 27.3 µM (active) in test [4]; 8.66 µM (active) in test [5]; 5.75 µM (active) in test [6]; 6.54 µM (active) in test [7]; 8.66 µM (active) in test [8]. Moreover, the concentration at half-maximal activity (AC50) in test [9] was 14.2 µM (active).
Regarding `CCNc1ccccc1`, the call in test [1], in test [2], in [3], in [4], in [5] and in test [6] was inactive. Moreover, the outcome in [7], in test [8] and in test [9] was inactive.
For `CNS(=O)(=O)c1cc(C(=O)N2CCC(CCN3C4CCC3CC(n3c(C)nc5ccccc53)C4)(c3cccc(F)c3)CC2)c(Cl)cc1F` (stereo not given), the compound was classed as inactive in test [1], in [2], in [3], in [4], in test [6] and in test [9]. The results for the AC50 in test [5], in test [7] and in test [8] were 33.7 µM (active), 28.9 µM (active) and 29.4 µM (active), respectively.
As for `CC(C)=CCCC(C)=CC=O`, the result in [10], in test [1], in [3], in [4], in test [5] and in test [6] was inactive. For the same compound, the result in [7], in test [8] and in test [9] was inactive.
Turning to `CCCCC(CC)COC(=O)c1ccc(C(=O)OCC(CC)CCCC)cc1` (stereo not given), the AC50 in [1] is 49.7 µM (active). Besides, the call in test [2], in test [3], in [4], in test [5], in [6] and in test [7] was inactive. Besides, the outcome in test [8] and in [9] was inactive.
With `CCCCCCCCCCCCCCCO`, the result in test [10], in [4] and in test [9] was inactive. Further, the AC50 in test [1] was 27.5 µM (active); in test [3] it was 26.9 µM (active); in test [5], 32.6 µM (active); in test [6], 29.1 µM (active); in test [7], 31.4 µM (active); in test [8], 31.2 µM (active).
Consider `COC(=O)c1c(Cl)c(Cl)c(C(=O)OC)c(Cl)c1Cl`, for which the compound was called inactive in [10], in [3], in test [4], in test [5], in test [6] and in test [7]. Further, the result in test [8] and in [9] was inactive. Moreover, in test [1], the half-maximal activity concentration (AC50) is 30.8 µM (active).
Consider `CC[C@H]1OC(=O)[C@H](C)[C@@H](O[C@H]2C[C@@](C)(OC)[C@@H](O)[C@H](C)O2)[C@H](C)[C@@H](O[C@@H]2O[C@H](C)C[C@H](N(C)C)[C@H]2O)[C@](C)(O)C[C@@H](C)C(=O)[C@H](C)[C@@H](O)[C@]1(C)O`, for which the compound was classed as inactive in [1], in test [2], in test [3], in test [4], in [5] and in test [6]. In addition, the outcome in test [7], in test [8] and in test [9] was inactive.
Consider `CCc1cc(SCc2sc(-c3ccc(C(F)(F)F)cc3)nc2CN2CCN(c3ccc(OC)cc3)CC2)ccc1OCC(=O)O`, for which, in [10], the compound was classed as inactive. The AC50 in test [3] is 15.2 µM (active); in test [4] it was 7 µM (active); in test [5], 12 µM (active); in test [6] it was 8.42 µM (active); in test [7], 11.4 µM (active); in test [8], 16.7 µM (active). Also, the AC50 in test [9] was 16.9 µM (active).
In the case of `CC(C)CC(C)(O)C#CC(C)(O)CC(C)C` (stereo not given), the compound was called inactive in test [10], in test [1], in test [2], in test [3], in [4] and in test [5]. The result in test [6], in [7], in [8] and in [9] was inactive.
On to `Cc1[nH]cnc1C[C@H]1CCc2c(C)c3ccccc3n2C1=O`, for which the result in [10], in test [1], in [2], in [3], in [4] and in test [9] was inactive. Further, the half-maximal activity concentration (AC50) was 27.5 µM (active) in test [5], 22.9 µM (active) in test [6], 29.4 µM (active) in [7] and 22.4 µM (active) in test [8].
For the compound `CCCCCCCCO`, the compound was classed as inactive in test [10], in test [3], in test [4], in [5], in test [6] and in test [7]. Moreover, the outcome in test [8] and in test [9] was inactive.
Consider `O=C(O)CCN(C1(C(=O)NO)CCCC1)S(=O)(=O)c1ccc(Oc2ccc(F)cc2)cc1`, for which the compound was called inactive in [1], in test [2], in [3], in [4], in test [5] and in [6]. The result in test [7], in [8] and in test [9] was inactive.
